Data as given in PubChem BioAssay.
Active and inactive are the calls of the source.

What was measured:
[1] = E. coli DRC41 culture turbidity changes, primary screen, E. coli filamentation inducer project, strain DRC41, OD650, 48 h (AID 1152);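 further: E. coli MC1000 strain DRC41 lacking acrAB efflux pump and sulA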; conditions: E. coli DRC41 (acrAB sulA), higher = more signal, called active from +8 up or from −8 down
[2] = small-molecule binders of probe aLefty1, primary screen, biochemical, small-molecule microarray, 635/667 nm fluorescence (AID 1153); conditions: higher = more signal;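 further: score merges spot fluorescence with signal-to-noise ratio from the scanned slide images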
[3] = PSAC antagonists in infected red cells, primary screen, cell-based, P. falciparum Indochina, OD700, 1 h (AID 1154); conditions: P. falciparum Indochina infected RBC osmotic lysis, higher = more signal, called active from +8 up or from −8 down
[4] = PSAC antagonists in infected red cells, primary screen, cell-based, P. falciparum Indochina, OD700, 2 h (AID 1155);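 further: lysis reports solute entry through the parasite surface anion channel PSAC; channel blockers reduce lysis of infected cells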; conditions: P. falciparum Indochina infected erythrocytes, osmotic lysis OD700; higher = more signal, called active from +8 up or from −8 down
[5] = osmotic lysis modulators in infected erythrocytes, primary screen, PSAC antagonist project, cell-based, P. falciparum Indochina, OD700, 3 h (AID 1156); conditions: higher = more signal, called active from +8 up or from −8 down
[6] = PSAC antagonists in infected red cells, primary screen, cell-based, P. falciparum Indochina, OD700, 18 h (AID 1157); conditions: P. falciparum Indochina infected erythrocytes, osmotic lysis OD700, 18 h; higher = more signal, called active from +8 up or from −8 down
[7] = modulators of S6 phosphorylation in cells, primary screen, cell-based, A549, cytoblot, luminescence, serum-stimulated (AID 1158); conditions: A549 phospho-S6 cytoblot, 5 h, higher = more signal;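 further: serum-stimulated A549 lung adenocarcinoma cells; signal is phosphorylated S6 detected by cytoblot immunostaining with HRP secondary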
[8] = biological target: NADPH oxidase 2 (Homo sapiens) (UniProt P04839); experiment: NOX2-dependent H2O2 signal modulators, primary screen, NOX inhibitor project, cell-based, HEK293-NOX2, PMA-stimulated, Amplex Red fluorescence (AID 1159); conditions: 45 min, higher = more signal, called active from +8 up or from −8 down; further: test concentration not given here
NADPH oxidase 2 (Homo sapiens), sequence (P04839 whole entry, looked up): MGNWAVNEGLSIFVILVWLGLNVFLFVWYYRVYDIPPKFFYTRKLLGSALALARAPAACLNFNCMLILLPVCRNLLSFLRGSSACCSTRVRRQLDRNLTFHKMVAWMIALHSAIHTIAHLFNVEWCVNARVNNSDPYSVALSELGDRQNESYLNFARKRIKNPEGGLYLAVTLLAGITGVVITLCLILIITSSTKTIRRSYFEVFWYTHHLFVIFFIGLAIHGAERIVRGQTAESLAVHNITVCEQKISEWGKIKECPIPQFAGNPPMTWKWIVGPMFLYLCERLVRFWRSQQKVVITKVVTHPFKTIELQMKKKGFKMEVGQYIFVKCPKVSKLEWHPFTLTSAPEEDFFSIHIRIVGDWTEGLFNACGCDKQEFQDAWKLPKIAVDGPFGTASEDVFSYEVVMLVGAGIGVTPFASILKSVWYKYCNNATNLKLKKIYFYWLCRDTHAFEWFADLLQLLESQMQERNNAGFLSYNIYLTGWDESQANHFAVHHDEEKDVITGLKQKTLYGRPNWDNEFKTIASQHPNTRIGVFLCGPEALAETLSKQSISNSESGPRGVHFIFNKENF

[9] = biological target: NADPH oxidase 4 (Homo sapiens) (UniProt Q9NPH5); experiment: NOX4-dependent H2O2 signal modulators, primary screen, NOX inhibitor project, cell-based, HEK293-NOX4, tetracycline-induced, Amplex Red fluorescence (AID 1160); conditions: 45 min, higher = more signal, called active from +8 up or from −8 down
NADPH oxidase 4 (Homo sapiens), sequence (Q9NPH5 whole entry, looked up): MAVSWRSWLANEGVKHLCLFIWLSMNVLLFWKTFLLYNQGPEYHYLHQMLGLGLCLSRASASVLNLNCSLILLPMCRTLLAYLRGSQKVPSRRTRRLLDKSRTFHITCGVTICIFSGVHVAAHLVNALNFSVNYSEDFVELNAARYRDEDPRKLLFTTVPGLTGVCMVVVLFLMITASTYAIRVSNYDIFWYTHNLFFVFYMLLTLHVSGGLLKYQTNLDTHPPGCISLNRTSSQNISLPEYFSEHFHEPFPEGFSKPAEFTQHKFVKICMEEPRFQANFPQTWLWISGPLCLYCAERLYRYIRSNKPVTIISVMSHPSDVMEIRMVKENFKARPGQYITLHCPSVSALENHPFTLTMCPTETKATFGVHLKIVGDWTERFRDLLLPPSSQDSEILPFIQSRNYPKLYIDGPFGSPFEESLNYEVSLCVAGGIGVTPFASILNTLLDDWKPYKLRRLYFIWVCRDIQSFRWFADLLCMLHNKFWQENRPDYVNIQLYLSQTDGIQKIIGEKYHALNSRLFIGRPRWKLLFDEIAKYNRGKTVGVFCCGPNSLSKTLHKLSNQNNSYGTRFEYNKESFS

[10] = biological target: NADPH oxidase 5 (Homo sapiens) (UniProt Q96PH1); experiment: NOX5-dependent H2O2 signal modulators, primary screen, NOX inhibitor project, cell-based, HEK293-NOX5, Amplex Red fluorescence (AID 1161); conditions: HEK293-NOX5, ionomycin, 45 min, higher = more signal
NADPH oxidase 5 (Homo sapiens), sequence (Q96PH1 whole entry, looked up): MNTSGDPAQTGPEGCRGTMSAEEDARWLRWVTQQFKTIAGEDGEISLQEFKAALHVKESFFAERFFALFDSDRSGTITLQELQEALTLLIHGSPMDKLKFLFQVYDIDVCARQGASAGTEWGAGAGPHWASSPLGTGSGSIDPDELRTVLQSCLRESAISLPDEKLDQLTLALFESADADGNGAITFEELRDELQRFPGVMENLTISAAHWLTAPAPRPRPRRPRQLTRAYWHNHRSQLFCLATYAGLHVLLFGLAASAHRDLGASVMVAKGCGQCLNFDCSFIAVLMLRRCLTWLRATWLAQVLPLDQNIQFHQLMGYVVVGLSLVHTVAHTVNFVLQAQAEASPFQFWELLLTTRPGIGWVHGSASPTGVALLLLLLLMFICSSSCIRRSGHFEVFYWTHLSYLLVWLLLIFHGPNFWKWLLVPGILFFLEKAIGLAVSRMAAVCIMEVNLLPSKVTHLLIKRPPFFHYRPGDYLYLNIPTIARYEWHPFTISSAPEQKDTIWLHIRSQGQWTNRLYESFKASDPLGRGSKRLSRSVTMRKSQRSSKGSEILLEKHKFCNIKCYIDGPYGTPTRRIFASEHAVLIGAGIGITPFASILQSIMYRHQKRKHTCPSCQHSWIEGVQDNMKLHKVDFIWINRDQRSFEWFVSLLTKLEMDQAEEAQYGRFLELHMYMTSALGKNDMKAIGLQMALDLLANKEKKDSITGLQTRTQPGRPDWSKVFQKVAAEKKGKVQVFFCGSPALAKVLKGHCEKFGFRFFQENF

Structure (SMILES)	z-score [1]	composite z-score [2]	z-score [3]	z-score [4]	z-score [5]	z-score [6]	z-score [7]	z-score [8]	z-score [9]	z-score [10]
CC(c1ccccc1)C(O)C1C=CC2C(=O)NC(=O)C2N1Nc1ccccn1 (stereo not given)	-0.671 (inactive)	0.314	0.887 (inactive)	0.561 (inactive)	-0.255 (inactive)	0.801 (inactive)	-0.8	-0.479 (inactive)	-3.8 (inactive)	-1.79
[N-]=[N+]=NCc1ccccc1C[C@]1(C(=O)NCC(O)CO)N=C(c2ccc(OCCCO)cc2)O[C@H]1c1ccccc1N=[N+]=[N-] (stereo not given in full)	0.801 (inactive)	0.12	31.1 (active)	32.2 (active)	2.92 (inactive)	3.93 (inactive)	0.828	-0.689 (inactive)	-0.154 (inactive)	-1.77
COC(=O)[C@@]1(Cc2ccc(OC)cc2)[C@H]2c3cc(C(=O)N(C)C)n(Cc4c(OC)[nH]cc(C)c4=O)c3C[C@H]2CN1C(=O)c1ccccc1	-0.348 (inactive)	0.276	0.275 (inactive)	-0.997 (inactive)	-0.456 (inactive)	-2.25 (inactive)	2.46	0.689 (inactive)	-0.265 (inactive)	-3.64
CCOC(=O)C1=C[C@@H](CC)N(S(=O)(=O)c2ccc(C)cc2)[C@H]1c1ccccc1	-1.03 (inactive)	0.271	1.83 (inactive)	0.797 (inactive)	-0.187 (inactive)	0.415 (inactive)	-0.388	0.0452 (inactive)	-0.606 (inactive)	-0.182
O=C1OCCC=C[C@H]2OC34C=CCN(c5ccc6ccccc6c5)C(=O)[C@H]3N(CCCCCO)C(=O)[C@@H]4C12 (stereo not given in full)	1.3 (inactive)	0.831	3.56 (inactive)	0.526 (inactive)	2 (inactive)	0.599 (inactive)	-0.37	1.95 (inactive)	0.913 (inactive)	2.57
O=C1O[C@H](c2ccccc2)[C@H](c2ccccc2)N2[C@H]1[C@@H](C(=O)Nc1nc3ccccc3s1)[C@]1(C(=O)Nc3ccccc31)[C@H]2c1ccc(O)cc1	-0.626 (inactive)	-0.294	1.53 (inactive)	2.51 (inactive)	0.486 (inactive)	1.69 (inactive)	0.192	0.844 (inactive)	0.479 (inactive)	0.201
COCCOC(=O)N1C(=O)[C@@]2(c3cc(C#CCCO)ccc31)[C@H](c1ccc(O)cc1)N1[C@H](c3ccccc3)[C@H](c3ccccc3)OC(=O)[C@H]1[C@@H]2C(N)=O	-0.595 (inactive)	0.501	6.55 (inactive)	1.15 (inactive)	0.152 (inactive)	0.311 (inactive)	-0.218	0.712 (inactive)	-0.952 (inactive)	0.23
CCCCCN1CC=CC23O[C@@H]4/C=C\CCCOC(=O)C4[C@H]2C(=O)N(CCCCCCO)[C@@H]3C1=O (stereo not given in full)	2.24 (inactive)	-0.146	2.25 (inactive)	0.753 (inactive)	-0.387 (inactive)	0.158 (inactive)	5.32	0.876 (inactive)	0.243 (inactive)	1.75
COC(=O)c1c(CC[C@@H](CO)NC(=O)N[C@@H](Cc2ccccc2)Cn2cc(C3(O)CCCCC3)nn2)oc(C(C)=O)c1C(=O)OC	1.27 (inactive)	0.101	2.27 (inactive)	0.566 (inactive)	0.999 (inactive)	0.312 (inactive)	1.93	-5.26 (inactive)	-2.18 (inactive)	-4.82
C=CCOC(=O)[C@@H]1[C@H]2C(=O)O[C@H](c3ccccc3)[C@H](c3ccccc3)N2[C@H](c2ccc(OCCOC(=O)[C@@H]3C[C@@H]4C(=O)N[C@@H](Cc5ccccc5)C(=O)N4[C@@H]3c3cccc(OCCO)c3)cc2)[C@@]12C(=O)Nc1ccc(I)cc12	0.264 (inactive)	0.706	9.36 (active)	2.8 (inactive)	2.09 (inactive)	1.31 (inactive)	-0.479	1.03 (inactive)	-1.02 (inactive)	0.727
CCCCC=C[C@@H](NC(=O)c1ccco1)c1ccccc1	-1.24 (inactive)	0.0701	1.02 (inactive)	0.941 (inactive)	-0.279 (inactive)	0.813 (inactive)	0.782	-0.226 (inactive)	0.76 (inactive)	1.01
[N-]=[N+]=Nc1ccccc1C[C@]1(C(=O)NCCN2CCOCC2)N=C(c2ccc(OCCCO)cc2)O[C@H]1c1ccccc1	0.0623 (inactive)	0.728	14.1 (active)	1.53 (inactive)	1.37 (inactive)	0.766 (inactive)	-0.0135	-1.92 (inactive)	0.0642 (inactive)	-1.32
CCCN1C(=O)[C@]2(COC(c3ccc(OCCCO)cc3)=N2)Cc2ccccc21	-0.516 (inactive)	0.0927	16.9 (active)	2.23 (inactive)	2.31 (inactive)	0.741 (inactive)	-0.0824	-0.248 (inactive)	-0.0403 (inactive)	-1.42
CC(C)C[C@@H]1NC(=O)[C@@H]2C[C@H](C(=O)NCCCCCC[N+](C)(C)C)[C@H](c3ccc(O)cc3)N2C1=O	0.55 (inactive)	0.127	3.47 (inactive)	0.637 (inactive)	-1.96 (inactive)	0.227 (inactive)	-0.274	0.994 (inactive)	0.763 (inactive)	0.75
CC(C)(C)OC(=O)CC[C@@]1(C(=O)NCCN2CCOCC2)N=C(c2ccc(OCCCO)cc2)O[C@@H]1c1ccccc1	1.18 (inactive)	0.296	14.8 (active)	1.8 (inactive)	0.267 (inactive)	0.813 (inactive)	0.413	0.63 (inactive)	1.03 (inactive)	1.8
CC(C)(C)OC(=O)CC[C@@]1(C(=O)O)N=C(c2ccc(OCCCO)cc2)O[C@@H]1c1ccccc1N=[N+]=[N-]	0.592 (inactive)	0.266	31.5 (active)	28.4 (active)	1.79 (inactive)	7.51 (inactive)	-0.342	-0.0442 (inactive)	1.69 (inactive)	0.907
CN(C)CCCNC(=O)[C@@]1(Cc2ccccc2I)c2ccccc2C(=O)N(Cc2ccccc2C(F)(F)F)[C@H]1c1ccc(CO)cc1	-2.14 (inactive)	-0.0536	11.8 (active)	1.49 (inactive)	-0.231 (inactive)	0.649 (inactive)	-0.349	-10 (active)	-4.55 (inactive)	-4.63
COc1ccc(C(O)C2C=CC3C(=O)N(c4ccccc4)C(=O)C3N2Nc2ccc([N+](=O)[O-])cc2)cc1OCc1ccccc1 (stereo not given)	-1.64 (inactive)	1.55	14.2 (active)	2.71 (inactive)	0.107 (inactive)	0.926 (inactive)	-0.881	0.151 (inactive)	-0.18 (inactive)	-1.29
O=C1O[C@H](c2ccccc2)[C@H](c2ccccc2)N2[C@H]1[C@@H](C(=O)O)[C@]1(C(=O)Nc3ccc(C#CC4=CCCCC4)cc31)[C@H]2c1ccc(OCCO)cc1	-0.915 (inactive)	0.167	0.381 (inactive)	-0.97 (inactive)	-9.89 (active)	-0.969 (inactive)	0.333	1.19 (inactive)	-0.768 (inactive)	1.37
COCCOC(=O)N1C(=O)[C@@]2(c3cc(C#CCCO)ccc31)[C@H](c1ccccc1OCCO)N1[C@H](c3ccccc3)[C@H](c3ccccc3)OC(=O)[C@H]1[C@@H]2C(=O)N1CCN(c2ncccn2)CC1	-0.33 (inactive)	0.85	2.52 (inactive)	1.32 (inactive)	-0.293 (inactive)	0.708 (inactive)	-0.262	1.22 (inactive)	1.05 (inactive)	1.16
O=C1O[C@H](c2ccccc2)[C@H](c2ccccc2)N2[C@H]1[C@@H](C(=O)N1CCN(c3ncccn3)CC1)[C@]1(C(=O)Nc3ccccc31)[C@H]2c1ccc(OCCO)cc1	2.64 (inactive)	-0.0221	7.83 (inactive)	0.395 (inactive)	0.81 (inactive)	-1.32 (inactive)	2.11	0.192 (inactive)	-1.33 (inactive)	-2.84
[N-]=[N+]=NCc1ccccc1C[C@@]1(C(=O)NCC(O)CO)N=C(c2ccc(OCCCO)cc2)O[C@@H]1c1ccccc1CN=[N+]=[N-] (stereo not given in full)	0.19 (inactive)	0.455	27.4 (active)	14.6 (active)	0.029 (inactive)	2.24 (inactive)	-0.324	0.266 (inactive)	1.54 (inactive)	2.31
C=CCC(OC(C)=O)[C@@H]1[C@@H](N(Cc2cccc3ccccc23)C(=O)c2ccc(C)cc2)c2cc(OCCCO)ccc2N1C(=O)Cc1ccc(OC)cc1 (stereo not given in full)	2.7 (inactive)	-0.0482	0.786 (inactive)	-0.438 (inactive)	-0.632 (inactive)	-0.669 (inactive)	1.95	-0.993 (inactive)	0.727 (inactive)	0.687
CCOC(=O)C[C@H]1[C@H](OC(=O)Cc2ccc3c(c2)OCO3)[C@@H](NC(=O)C2CCCCC2)c2cc(OCCCO)ccc2N1C(=O)Cc1ccc(OC)cc1	2.31 (inactive)	0.405	5.77 (inactive)	-0.54 (inactive)	-1.21 (inactive)	-0.911 (inactive)	1.97	-0.00495 (inactive)	1.07 (inactive)	0.297
CCOC(=O)C1=CCC(c2ccc([N+](=O)[O-])cc2)N(S(=O)(=O)c2ccc(C)cc2)C1 (stereo not given)	-0.65 (inactive)	0.0839	5.2 (inactive)	1.91 (inactive)	-0.364 (inactive)	0.781 (inactive)	-0.864	1.07 (inactive)	0.135 (inactive)	0.739
C=C(COC)C(=O)CC[C@@H](OC(=O)c1cccnc1)c1ccc(CO)o1	0.272 (inactive)	-0.0536	1.47 (inactive)	0.145 (inactive)	0.0755 (inactive)	0.038 (inactive)	-0.0125	1.59 (inactive)	0.304 (inactive)	0.21
